In PubChem BioAssay AID1619 (SRMLSC, 2009):
Out of some 220,000 compounds screened, about 830 (0.38%) were called active.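 How the source made its calls: active means compound inhibiting the enzyme by more than half at any dose during confirmatory dose-response retesting; inconclusive means strong single-dose inhibitors picked by rank but not retested; inactive means the rest.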 A selection follows. Entries with a potency or affinity are not part of this list. Residues, ends and D or L forms follow the SMILES beside them. *: point of attachment. Boc = CC(C)(C)OC(=O)*

target: Leucine aminopeptidase (Plasmodium falciparum (isolate 3D7)) (UniProt Q8IL11); test: P. falciparum M17LAP inhibitors, primary screen, biochemical, fluorogenic H-Leu-NHMec substrate, 1536-well (AID 1619); conditions: recombinant M17LAP, H-Leu-NHMec fluorogenic kinetic assay; at 30 µM; stronger effect = higher value;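 further: plate controls were full reaction with DMSO carrier for no effect and no enzyme background for full effect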
Sequence (Q8IL11 whole entry, looked up): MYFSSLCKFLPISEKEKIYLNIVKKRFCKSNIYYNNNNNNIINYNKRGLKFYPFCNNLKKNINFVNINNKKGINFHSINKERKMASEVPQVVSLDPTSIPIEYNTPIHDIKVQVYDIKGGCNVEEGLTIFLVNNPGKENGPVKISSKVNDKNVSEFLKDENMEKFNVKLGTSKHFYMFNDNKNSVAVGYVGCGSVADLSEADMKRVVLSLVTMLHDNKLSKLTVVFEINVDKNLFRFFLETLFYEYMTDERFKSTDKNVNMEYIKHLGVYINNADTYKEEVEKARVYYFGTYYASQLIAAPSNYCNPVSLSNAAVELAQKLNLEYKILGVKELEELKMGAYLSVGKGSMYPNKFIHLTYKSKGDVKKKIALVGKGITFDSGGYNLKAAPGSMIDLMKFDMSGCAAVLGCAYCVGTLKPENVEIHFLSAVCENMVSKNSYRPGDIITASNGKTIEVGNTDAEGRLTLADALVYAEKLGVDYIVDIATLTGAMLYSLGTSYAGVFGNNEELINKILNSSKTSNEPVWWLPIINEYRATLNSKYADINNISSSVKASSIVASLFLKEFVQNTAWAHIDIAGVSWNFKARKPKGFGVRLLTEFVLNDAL

inhibition, inactive:
CCC1CSC(Nc2ccc(C(=O)/C=C/c3ccc(Br)cc3)cc2)=N1 (centres undefined) 15.6%, CSc1ncc(Cl)c(C(=O)Nc2nnc(SC)s2)n1 13.3%, CCSc1ncc(Cl)c(C(=O)Nc2ccccc2)n1 -6.07%, C=CCSc1nnc(NC(=O)c2ccc(Cl)nc2)s1 9.37%, CSc1ncc(Cl)c(C(=O)Nc2nnc(SC/C=C/c3ccccc3)s2)n1 29.5%, O=C(CCn1cnc2ccccc21)N/N=C/c1ccccc1O -4.46%, CCOC(=O)CSc1nc(C(C)(C)C)nc2ccccc12 -0.8%, Cc1cc(C)c2c(=O)n(CC(=O)Nc3cccc(F)c3)sc2n1 -3.07%, CC1(C(=O)Nc2nnc(SCc3ccccc3)s2)Cc2ccccc2C(=O)O1 (centres undefined) 45.4%, CC1(C(=O)Nc2nnc(C(C)(C)C)s2)Cc2ccccc2C(=O)O1 (centres undefined) 48.3%, Cc1ccc(-c2noc(CNCCCN(C)C)n2)cc1 2.07%, Cn1c(=O)c2c(SCC(=O)N3CCOCC3)nc(C3CCCCC3)nc2n(C)c1=O -15.2%, O=C(Cc1ccc(-c2ccccc2)cc1)NCc1ccccc1 -2.44%, O=C(Cc1csc(NC(=O)c2ccccc2)n1)NO 28.3%, CS(=O)(=O)N(CC(=O)N1CCOCC1)Cc1ccc(Cl)cc1 -4.28%, CN(C)CC(=O)c1ccc(-c2ccccc2)cc1 68.2%, CCC(=O)c1ccc(-c2ccccc2)cc1 -6.48%, CC(C)C(NC(=O)OC(C)(C)C)C(=O)N1CCCC1C(=O)NC(Cc1ccccc1)C(N)=O (stereo not drawn) (Boc-Val-Pro-Phe-NH2; configuration not given here) 17.4%, CC(C)(C)OC(=O)N1CCCC1C(=O)NC(Cc1ccccc1)C(=O)O (stereo not drawn) (Boc-Pro-Phe-OH; configuration not given here) 9.76%, Cc1nn(-c2ccc(F)cc2)c(Cl)c1/C=C/C(=O)OCC(=O)Nc1ccc(F)cc1F 0.75%, O=C(c1ccccc1)c1ncc(C(F)(F)F)cc1Cl -12.8%, CCCCn1c(SCC(=O)c2ccc(O)c(O)c2)nc2ccsc2c1=O 19.5%, O=C(O)CCCCCn1c(SCC(=O)N2CCCC2)nc2ccsc2c1=O 14.5%, CNc1nc(Oc2ccc(C(=O)OC)cc2)nc(SC)n1 -13.4%, Cn1cc(Cl)c(-c2n[nH]c(=S)n2-c2ccccc2)n1 8.04%, CCOC(=O)c1c(NC(=O)CSc2nc3ccccc3c(=O)n2-c2ccccc2)sc(C(C)=O)c1C -1.44%, Cc1ccc(O)c(C(=O)c2cnn(C(=O)Cc3csc(C)n3)c2)c1 -1.8%, O=C(c1cnn(C(=O)COc2ccccc2F)c1)c1cc(F)ccc1O 1.06%, O=C(Cn1cnc2ccccc2c1=O)c1ccc(Cl)cc1 1.39%, COc1ccc(N(C(=O)C(C)C)S(=O)(=O)c2ccc(Cl)cc2)cc1 -1.25%, CCn1c(COc2ccc(C)cc2)nnc1SCC(=O)NCc1ccco1 6.34%, CCn1c(CNc2nc(-c3ccccc3)cs2)nnc1SCC(=O)NCc1ccco1 -5.1%, CCOc1ccc(Nc2nc(Cc3nnc(SCC(=O)c4ccc(C)cc4)o3)cs2)cc1 27.5%, CCOc1ccc(Nc2nc(Cc3nnc(SCC(N)=O)o3)cs2)cc1 27.7%, CC(=O)/C(=N\Nc1cccc(Cl)c1)Sc1nnc(-c2ccccc2)n1-c1ccccc1 -10.1%, CCC(Oc1ccccc1)C(=O)NC1C(=O)N2C1SC(C)(C)C2C(=O)O (centres undefined) 19.9%, Cn1c(=O)c2c(nc(N3CCCCC3)n2CCNC2=NCCC2)n(C)c1=O 11.7%, O=C(Nc1ccccc1)Nc1scc2c1c(=O)oc1ccccc12 -3.24%, COc1ccc(C(=O)N2CCc3cc(OC)c(OC)cc3C2c2cccc([N+](=O)[O-])c2)cc1OC (centres undefined) -0.93%, Cc1ccc(C2C(C#N)=C3N=C(N)c4ccccc4N3C3=C2C(=O)CCC3)cc1 (centres undefined) -9.17%, Cn1c(-c2cccc3ccccc23)n[nH]c1=S -3.33%, c1ccc2c(-c3nn[nH]n3)cccc2c1 -2.27%, O=C(Oc1ccc(Br)cc1C(=S)N1CCCC1)c1ccccc1F -3.73%, CN=C1SC(CC(=O)Nc2ccc(N3CCOCC3)cc2)C(=O)N1C (centres undefined) -4.74%, CSCCC(NC(=O)c1cc(C)oc1C)C(=O)O (centres undefined) 5.74%, CSCCC(NC(=O)c1ccc(C)o1)C(=O)O (centres undefined) -6.5%, COC(=O)c1cccc(NC(=O)c2onc3c2CCCC3)c1 10.6%, Cc1cc(C(F)(F)F)nn1CC(=O)NNC(=S)Nc1ccc(Cl)cc1 19.4%, Cc1cc(C(=O)N/N=C/C=C/c2cccc([N+](=O)[O-])c2)n[nH]1 26.9%, CC(C)=N/N=C(/c1ccc([N+](=O)[O-])cc1)C12CN3CN(CN(C3)C1)C2 5.26%, CCOC(=O)c1c(NC(=O)c2ccc(N3C(=O)C4C5C=CC(C5)C4C3=O)cc2)sc2c1CCCC2 (centres undefined) -6.59%, CCOC(=O)c1c(NC(=O)C2C3CCC(O3)C2C(=O)O)sc2c1CCC(CC)C2 (centres undefined) 7.12%, CCOC(=O)c1c(N2C(=O)C3C4C=CC(C4)C3C2=O)sc2c1CCC(C)C2 (centres undefined) 2.96%, CCOC(=O)c1c(NC(=O)C2C3C=CC(C3)C2C(=O)O)sc2c1CC(C)(C)OC2 (centres undefined) 31.8%, CCOC(=O)c1c(NS(C)(=O)=O)sc2c1CCC(C)C2 (centres undefined) 8.14%, CCOC(=O)c1c(N)sc2c1CCC(CC)C2 (centres undefined) -12.2%, CCOC(=O)c1c(NC(=O)C2C3C=CC(C3)C2C(=O)O)sc2c1CCCC2 (centres undefined) 42%, CCOC(=O)c1c(NC(=S)Nc2ccccc2)sc2c1CCCCC2 3.6%, Cc1ccc(-n2c(SCC(=O)Nc3cc(C)on3)nc3c([nH]c4ccccc43)c2=O)cc1 4.1%
